Assay results taken from PubChem BioAssay AID504500 (NMMLSC, 2011).
Entries with a potency or affinity are not part of this list. Calls of active or inactive are those of the source.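 The calls were made as follows: active = compounds whose curve fit is tight, with span above 25% and half-effect concentration below 10 µM; inactive = the rest.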

Molecular target: Beta-adrenergic receptor kinase 1 (Homo sapiens) (UniProt P25098)
Test: aptamer displacement from bead-bound GRK2 – biochemical, cherry pick 1, bead flow cytometry, dose response (AID 504500)
Conditions: bead-bound biotinylated GRK2, FAM-aptamer displacement; series mostly up to 33 µM

Beta-adrenergic receptor kinase 1 (Homo sapiens), sequence (P25098 whole entry, looked up): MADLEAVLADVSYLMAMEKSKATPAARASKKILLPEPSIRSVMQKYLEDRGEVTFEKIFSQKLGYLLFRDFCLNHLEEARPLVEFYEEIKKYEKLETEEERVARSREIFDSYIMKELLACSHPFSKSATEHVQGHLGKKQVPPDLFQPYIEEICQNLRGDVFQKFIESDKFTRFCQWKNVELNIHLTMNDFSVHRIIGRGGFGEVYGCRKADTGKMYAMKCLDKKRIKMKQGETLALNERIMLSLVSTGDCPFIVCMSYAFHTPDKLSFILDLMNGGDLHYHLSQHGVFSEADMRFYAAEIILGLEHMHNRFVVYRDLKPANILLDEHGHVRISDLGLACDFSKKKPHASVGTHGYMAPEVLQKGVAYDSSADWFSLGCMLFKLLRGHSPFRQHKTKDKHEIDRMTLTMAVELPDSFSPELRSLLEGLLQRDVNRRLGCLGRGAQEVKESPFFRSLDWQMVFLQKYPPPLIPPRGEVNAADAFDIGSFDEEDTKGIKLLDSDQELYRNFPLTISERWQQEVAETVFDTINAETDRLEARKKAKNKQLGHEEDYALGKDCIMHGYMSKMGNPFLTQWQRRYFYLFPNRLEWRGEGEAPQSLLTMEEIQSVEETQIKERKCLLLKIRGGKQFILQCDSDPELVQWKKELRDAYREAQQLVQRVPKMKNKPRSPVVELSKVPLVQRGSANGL

outcome, inactive:
CC(=O)N1CCN(Cc2nc3cc(Cl)ccc3c(=O)[nH]2)CC1
Cn1c(=O)c(C(=O)NNC(=O)c2cccc(Cl)c2)c(O)c2ccccc21
O=C(O)C1Nc2c(O)cc(Cl)c([N+](=O)[O-])c2C2C=CCC12 (stereo not drawn)
COc1ccccc1-[n+]1c(C)cc(/C=C2\Sc3ccccc3N2C)cc1C
CNC(=O)c1[nH]cnc1C(=O)Nc1cccc(Cl)c1
O=C(Nc1cccc(-c2ccc(N3CCOCC3)nn2)c1)c1ccccc1
Cc1cccc(CCNC(=O)CCS(=O)(=O)c2ccc(Br)cc2)c1
O=C(CCS(=O)(=O)c1ccc(Br)cc1)NCCc1ccc(Cl)cc1
Cc1ccc(CCNC(=O)CCS(=O)(=O)c2ccc(Br)cc2)cc1
CCN1/C(=C\c2ccc3ccccc3[n+]2CC)Sc2cc(C)ccc21
C=C(C)C(=O)Nc1cccc(C2=NOC3(C2)C[C@@H](C(N)=O)N(C(=O)C(=C)C)C3)c1 (stereo partly drawn)
O=C(O)C1C2C=CC(CC2)C1C(=O)O (stereo not drawn)
COC(=O)c1ccccc1NC(=O)CCS(=O)(=O)c1ccc(Br)s1
